Source: PubChem BioAssay
A number with no mark means an inactive call. Calls of active or inactive are those of the source. No stated cut-off is given here; in the data, active means fold change permeability below about 0.7 or above about 1.3; inactive means in between.

Test: modulators of brain endothelial barrier permeability, primary screen, cell-based, FITC-avidin fluorescence, HTS (AID 1963498); further: test concentration not given here
Conditions: actives lie on both sides

Compound	fold change permeability
Nc1nc2c(ncn2[C@@H]2O[C@H](CO)[C@@H](O)[C@@H]2O)c(=O)[nH]1	2.1 (active)
CSc1ccccc1N1CCN(CCCCCC(=O)NC2CCCc3ccccc32)CC1 (stereo not given)	1.3 (active)
c1ccc(Cn2c(NCc3ccco3)nc3ccccc32)cc1	1.6 (active)
COc1cc(NS(C)(=O)=O)ccc1Nc1c2ccccc2nc2ccccc12	1.2
C=C1C(=O)O[C@@H]2[C@H]3O[C@]3(C)CC/C=C(\C)CC[C@@H]12	1.3 (active)
CCN(CC)CCNC(=O)c1cc(Cl)c(N)cc1OC	0.9
CNC1(C)C2CCC(C2)C1(C)C (stereo not given)	0.8
CCCN(CC1CC1)c1nc(C)nc(Nc2c(Cl)cc(Cl)cc2Cl)c1Cl	1.3 (active)
NCC(O)C1CCCCCCC1 (stereo not given)	1
CCN(C)C(=O)Oc1cccc([C@H](C)N(C)C)c1	1
O=C(O)CCCCN(CCc1ccccc1OCc1ccc(CCc2ccccc2)cc1)Cc1ccc(C(=O)O)cc1	1.2
CC(C)(C=O)Cc1cc(C(C)(C)C)c(O)c(C(C)(C)C)c1	1.2
CCN(c1nc(N)c(C(=O)N=C(N)N)nc1Cl)C(C)C	1.4 (active)
Cc1cc(CN)cc(C)c1NC(=O)c1ccc(-c2cc(Cl)ccc2Cl)o1	1.5 (active)
CC(C)C(=O)Nc1ccc([N+](=O)[O-])c(C(F)(F)F)c1	1.2
CC(N=C(NC#N)Nc1ccncc1)C(C)(C)C (stereo not given)	0.9
CN1CC(=O)NC1=NC(=O)Nc1cccc(Cl)c1	0.7 (active)
CC(CN1c2ccccc2Sc2ccccc21)N(C)C (stereo not given)	1.2
O=C(O)/C=C/c1cnc[nH]1	1.4 (active)
CC1(C)CC=C(c2cnc3ccccc3c2)c2cc(C(=O)Nc3ccc(C(=O)O)cc3)ccc21	1.1

Compound	fold change permeability
CCOC(=O)C1=C(C)NC(C)=C(C(=O)OC)C1c1cccc(Cl)c1Cl (stereo not given)	1.2
N#C/C(=C1/SC[C@@H](c2ccc(Cl)cc2Cl)S1)n1ccnc1	1.6 (active)
c1ccc(-c2cnn3cc(-c4ccc(OCCN5CCOCC5)cc4)cnc23)cc1	1.2
O=C(Nc1cc(C(F)(F)F)cc(C(F)(F)F)c1)Nc1c(Br)cc(Br)cc1-c1nn[nH]n1	0.9
OCc1ccc(-c2nn(Cc3ccccc3)c3ccccc23)o1	2 (active)
CCCn1c(=O)c2c(ncn2C)n(CCC)c1=O	1
CO[C@H]1O[C@@H]2O[C@@]3(C)CC[C@H]4[C@H](C)CC[C@@H]([C@H]1C)[C@@]24OO3	0.8
COc1ccc2c(c1OC)C(=O)O[C@@H]2[C@H]1c2c(cc3c(c2OC)OCO3)CCN1C	1
CCCn1c(=O)c2[nH]c(-c3ccc(S(=O)(=O)O)cc3)nc2n(CCC)c1=O	1.1
CCN(CC)CCOc1ccc(/C(=C(/Cl)c2ccccc2)c2ccccc2)cc1	1.2
O=C1c2c(O)ccc(O)c2C(=O)c2c(NCCNCCO)ccc(NCCNCCO)c21	0.8
c1ccc2c(c1)CCC[C@H]2Nc1nc2ccccc2[nH]1	1.3 (active)
CC(CCc1ccc(O)cc1)NCCc1ccc(O)c(O)c1 (stereo not given)	1.2
O=c1c(O)c(-c2cc(O)c(O)c(O)c2)oc2cc(O)cc(O)c12	0.7 (active)
CCCCCCCC/C=C\CCCCCCCC(=O)NCCO	1.2
COc1cc(N2CCN(C)CC2)ccc1Nc1nccc(-c2cn(C)c3cnccc23)n1	1.2
CCCOc1ccccc1-c1nc2n[nH]nc2c(=O)[nH]1	1.9 (active)
CC(=O)N=c1sc(S(N)(=O)=O)nn1C	1.4 (active)
COc1ccc2[nH]c([S@@](=O)Cc3ncc(C)c(OC)c3C)nc2c1	0.9
NC[C@@H]1O[C@H](O[C@H]2[C@@H](O)[C@H](O[C@@H]3[C@@H](O)[C@H](N)C[C@H](N)[C@H]3O[C@H]3O[C@H](CO)[C@@H](O)[C@H](O)[C@H]3N)O[C@@H]2CO)[C@H](N)[C@@H](O)[C@@H]1O	1
